# L3MBTL1 inh: blocks human L3MBTL1. actives 0.66% (n = 230,000). AlphaScreen L3MBTL1–H3K9me1 peptide binding. Q9Y468. AID 485360. Potency, µM (series often up to 57.1 µM), for the others: at the highest dose activity, negative = inhibition, hits mostly inhibitors; further: potency means the concentration at half of the fitted maximal effect; on the % scale 0 is the no-effect control and ±100 the full control effect; nearly all actives have a fitted effect of over 60% in size
#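 Displacement of a biotinylated histone H3(1-15) peptide monomethylated at Lys9 (75 nM) from L3MBTL1 (50 nM) was measured by AlphaScreen after a 30 min room-temperature compound incubation; cefsulodin titration served as intraplate control.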
# HP1b chromo inh: blocks HP1-beta chromodomain binding to methylated histone tails | P83916 | AlphaScreen HP1-beta / biotin-H3K9me3 peptide binding | Potency, µM (top dose mostly 114 µM), for inactives: at the highest dose activity change, negative = inhibition, actives largely listed as inhibitors | actives 0.56% (n = 390,000) | AID 540317; further: potency means the concentration at half of the fitted maximal effect; nearly all actives have a fitted effect of over 70% in size
#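 AlphaScreen: HP1-beta (50 nM) preformed 30 min with biotin-H3(1-18)K9me3 peptide (50 nM) in PBS pH 7.4, 0.01% Tween-20. Compound added for 30 min at RT, then streptavidin donor/nickel chelate acceptor beads (10 ug/mL) for 30 min.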
# JMJD2A Tudor: inhibitors of human JMJD2A Tudor domain. O75164. actives 4.4% (n = 390,000). AlphaScreen JMJD2A-Tudor / H3K4me3 peptide binding. Potency, µM (doses to about 114 µM), for inactives: at the top dose activity change, negative = inhibition, usual class: inhibitors; further: potency means the concentration at half of the fitted maximal effect; on the % scale 0 is the no-effect control and ±100 the full control effect; nearly all actives have a fitted effect of over 50% in size
# G9a inh-1: G9a (human) methyltransferase inhibition; Q96KQ7; G9a H3K9 monomethylation, AlphaScreen, 2 h; Potency, µM (doses to about 102 µM), inactives show top-dose activity, negative = inhibition, hits mostly inhibitors; actives 8.8% (n = 350,000); further: potency means the concentration at half of the fitted maximal effect; on the % scale 0 is the no-effect control and ±100 the full control effect; nearly all actives have a fitted effect of over 75% in size
#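 Enzyme 20 nM + cpd, 15 min RT; add b-H3K9 pep 500 nM / SAM 20 uM; 2 h RT; anti-H3K9me1 Ab 0.5 ug/mL + SA donor / anti-rabbit acceptor beads 20 ug/mL each, 10 min; AlphaScreen read.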
# BAZ2B inh: BAZ2B (human) inhibition; AlphaScreen BAZ2B-H3K14Ac peptide displacement; Potency, µM (titrated, usually from 114 µM), for the others: at the highest dose activity change, negative = inhibition, actives largely listed as inhibitors; actives 4.4% (n = 360,000); AID 504333; further: potency means the concentration at half of the fitted maximal effect; on the % scale 0 is the no-effect control and ±100 the full control effect; nearly all actives have a fitted effect of over 60% in size
#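 AlphaScreen displacement: compounds (up to 110uM) incubated 30 min at room temperature with a preformed 50 nM BAZ2B/50 nM biotinylated H3K14Ac peptide complex in PBS pH 7.4 with Tween-20. Donor and acceptor beads at 10 ug/mL final added, 20 min light-protected before reading.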
# ME-1 prolif: inhibitors of ME-1 leukemia cell proliferation, CBFb-RUNX1 project; shares compounds with BAZ2B inh; ME-1 cell proliferation, ATP luminescence, 48 h; Potency, µM (series often up to 56.1 µM), inactives show top-dose activity change, negative = inhibition, most hits filed as inhibitors; actives 20% (n = 140); AID 504370
# G9a inh-2: confirmation of human histone methyltransferase G9a inhibitors | Potency, µM, most hits filed as inhibitors | G9a H3K9 monomethylation, AlphaScreen, 2 h | actives 89% (n = 370) | shares compounds with JMJD2A Tudor; further: potency means the concentration at half of the fitted maximal effect; nearly all actives have a fitted effect of over 65% in size
# * marks the source's active call; other numbers are inactive results; ? = inconclusive; nt = no result shown; [ ] = dose if it differs, or a comment. The list is not random: actives were taken first. Their share in the collection is about 11%. The call rests on the fitted dose curve; in most records, active means well fitted curve in the direction sought with a large enough effect; inconclusive means small, poorly fitted or top-dose-only effect, or another doubt; inactive means no such curve, though single readings can be large; an effect the other way counts as inactive or inconclusive.
SMILES,L3MBTL1 inh,HP1b chromo inh,JMJD2A Tudor,G9a inh-1,BAZ2B inh,G9a inh-2,others
Fc1cccc(CCNCc2ccccn2)c1,-10%,-1%,3.5µM*,1.6µM*,20µM*,28*,
OCc1cccc[n+]1CCc1ccccc1,nt,41%,-10%,nt,nt,nt,
CCN1C[C@@]2(COC)C3[C@@H](OC)C4[C@@H]1C3([C@@H]1C[C@]3(O)[C@H](OC(=O)c5ccccc5)[C@@H]1[C@]4(OC(C)=O)[C@@H](O)[C@@H]3OC)[C@H](OC)C[C@H]2O,nt,nt,nt,21%[59 µM],nt,nt,
CCCCNC(=O)Oc1c(Br)cc2sc(=O)oc2c1Br,nt,nt,nt,8.9µM*,50µM*,nt,ME-1 prolif=?
C=C1CC[C@H](O)C/C1=C/C=C1\CCC[C@]2(C)[C@H]1CC[C@H]2[C@@H](C)CCCC(C)C,nt,nt,nt,21%[21.5 µM],nt,nt,ME-1 prolif=-2%
Cc1ccc(OCC(=O)N2CCN(Cc3cccnc3)CC2)cc1,1%,?,4µM*,2.8µM*,nt,16*,
Cc1cc(/C=C2/C(=O)NC(=O)N(c3ccccc3)C2=O)c(C)n1-c1ccc(F)cc1,nt,15%,-18%,nt,nt,nt,
Cc1cccc(-n2c(O)c(/C=N/Nc3nc4c(c(=O)n(C)c(=O)n4C)n3C)c(=O)[nH]c2=S)c1,-1%,-19%,?,?,?,nt,ME-1 prolif=-13%
c1ccc(CNCCc2ccc3c(c2)OCO3)nc1,-16%,4%,?,1.8µM*,45µM*,?,
COC1CC(=C(c2cccs2)c2cccs2)C[N+](C)(C)C1 (stereo unspecified),nt,nt,nt,-9%[12.7 µM],nt,nt,
O=C(COc1ccc(Cl)cc1)N1CCN(Cc2ccc([N+](=O)[O-])cc2)CC1,-5%,?,11µM*,2.5µM*,nt,35*,
CCc1nc(-c2ccc(C)nc2OC)no1,nt,7%,-12%,?,-7%,1.8*,
COc1ccc(NC(=O)CN2C(=O)C(C)N=C(c3ccccc3F)c3cc(Cl)ccc32)c(OC)c1 (stereo unspecified),nt,5%,-33%,-31%[59 µM],-34%,nt,
CSc1ccc(CN2CCN(C(=O)COc3cccc(C)c3)CC2)cc1,-15%,40µM*,8.9µM*,10µM*,50µM*,40*,
Fc1ccc(N2CCN(Cc3cc4c(cc3Br)OCO4)CC2)cc1,-16%,-11%,?,-33%,-9%,nt,
CN(N=O)c1cc(O)ccc1O,nt,?,6.3µM*,0.6µM*,nt,nt,ME-1 prolif=40µM*
Oc1ccccc1-c1ccccc1,nt,nt,nt,21%[59 µM],nt,nt,
COC(=O)c1ccc2ccn(CC(=O)NC(C)C)c2c1,11%,1%,-21%,?,-7%,nt,
Cc1cccc(-n2c(O)c(C=NCCN3CCNCC3)c(=O)[nH]c2=S)c1,nt,34%,-6%,-36%,-25%,nt,
Cc1cc(N2CCNCC2)nc2ccccc12,0%,34%,-17%,?,-5%,?,
CC(C)(C)c1ccc(/C=C2\Oc3cc(OC(=O)N4CCOCC4)ccc3C2=O)cc1,8%,-17%,?,2%[59 µM],-2%,nt,

# Screens as filed in PubChem BioAssay.
